Experimental findings from the supplement of paper PMC12636033 are described below.

± gives the standard deviation of the averaged measurements. In all, about 33,000 sequences were measured (“E-score (rank enrichment, -0.5 to 0.5)”: median about -0.0028, highest 2% from about 0.23 on). Only a selection was taken, and the highest values are over-represented in it overall.

This test deals with 2Sb-muMax20 (muMax20 with two 1,3-bis(methyl)benzene Cys staples, A13C/A17C and Q88C/A92C, C-terminal Lys). Put plainly: PBM 8-mer E-score (E-score (rank enrichment, -0.5 to 0.5)); higher = stronger preferential binding. The procedure: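 Protein binding microarray (universal PBM chip covering all 10-mers in fixed probe flanks) with chemically synthesized human Max(13-93) bHLH-LZ analogs (not full-length Max) bearing noncanonical residues (hArg, Tha, Aib, Nle at 65) and aromatic Cys staples. Read-out per 8-mer (and its reverse complement): E-score (rank-based enrichment, -0.5 to 0.5) and Z-score of median probe intensity.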
As for CCACGGTA, the “PBM 8-mer E-score” value is -0.185 ± 0.042.

Consider AATAGCAA, for which the “PBM 8-mer E-score” value worked out at 0.106 ± 0.11.

On to CAACCCTA, for which the “PBM 8-mer E-score” value was 0.019 ± 0.059.

As for TAATGCGA, the “PBM 8-mer E-score” value was 0.018 ± 0.0008.

As for CTAGGGGA, the “PBM 8-mer E-score” value was 0.117 ± 0.028.

For the sequence GTAATAGA, the “PBM 8-mer E-score” value was 0.253 ± 0.0043.

ATGTGTTG: the “PBM 8-mer E-score” value turned out to be 0.197 ± 0.039.

As for ATAACGTA, the “PBM 8-mer E-score” value came out at 0.16 ± 0.052.

Consider ATACGTTG, for which the “PBM 8-mer E-score” value is 0.11 ± 0.057.

On to CGCAGTAA, for which the “PBM 8-mer E-score” value was 0.0928 ± 0.087.

Take GGAAACAA: the “PBM 8-mer E-score” value is 0.133 ± 0.078.

Take ACCGTAGC: the “PBM 8-mer E-score” value was determined as -0.0428 ± 0.011.

As for ATATTAGC, the “PBM 8-mer E-score” value came out at 0.125 ± 0.041.

As for AATAAATT, the “PBM 8-mer E-score” value is 0.271 ± 0.019.

Consider GATACGTA, for which the “PBM 8-mer E-score” value was found to be 0.081 ± 0.0043.

For the sequence CTCCCACA, the “PBM 8-mer E-score” value is 0.119 ± 0.064.

As for AAACCCCC, the “PBM 8-mer E-score” value turned out to be -0.275 ± 0.038.

With TAAGTTCA, the “PBM 8-mer E-score” value was -0.0564 ± 0.0074.

With AGTAACCC, the “PBM 8-mer E-score” value was 0.0955 ± 0.019.

As for AACGTTCA, the “PBM 8-mer E-score” value was 0.0627 ± 0.039.

AATGTGGC: the “PBM 8-mer E-score” value came to 0.0323 ± 0.0018.

For the sequence GAACGTGA, the “PBM 8-mer E-score” value amounted to 0.00502 ± 0.1.

For AAGGCCGA, the “PBM 8-mer E-score” value is -0.0488 ± 0.013.

Consider GCTTCTCC, for which the “PBM 8-mer E-score” value came to 0.0389 ± 0.0059.

Regarding CGGCGTGA, the “PBM 8-mer E-score” value is -0.113 ± 0.017.

Consider ATACAAAC, for which the “PBM 8-mer E-score” value is 0.182 ± 0.056.

Consider GTATAAAA, for which the “PBM 8-mer E-score” value worked out at 0.247 ± 0.042.

Regarding CGACGGAA, the “PBM 8-mer E-score” value was -0.109 ± 0.041.

As to AAGGGGTG, the “PBM 8-mer E-score” value was 0.117 ± 0.065.

Regarding GTCGTTAA, the “PBM 8-mer E-score” value was -0.133 ± 0.028.

Turning to ATAGGGGA, the “PBM 8-mer E-score” value amounted to 0.18 ± 0.0034.

In the case of ATCCACCG, the “PBM 8-mer E-score” value came to -0.1554 ± 0.001.

Turning to AAATCACA, the “PBM 8-mer E-score” value was determined as 0.199 ± 0.0051.

Turning to ACTACATA, the “PBM 8-mer E-score” value is 0.239 ± 0.06.

For CCTACCCG, the “PBM 8-mer E-score” value amounted to -0.0857 ± 0.0032.

Consider TCGCAGCA, for which the “PBM 8-mer E-score” value is -0.185 ± 0.015.

For ATTTAAAC, the “PBM 8-mer E-score” value came to 0.167 ± 0.021.

Regarding CATGTTTA, the “PBM 8-mer E-score” value is 0.239 ± 0.024.

Turning to AACGACAT, the “PBM 8-mer E-score” value is 0.126 ± 0.076.

Consider ACAAAACC, for which the “PBM 8-mer E-score” value stood at 0.13 ± 0.14.

Regarding CACACGTA, the “PBM 8-mer E-score” value is 0.127 ± 0.0021.

For the sequence GGGAATGA, the “PBM 8-mer E-score” value was found to be 0.322 ± 0.017.

In the case of CGAATGTC, the “PBM 8-mer E-score” value was -0.0317 ± 0.0078.

Turning to ATCACAAA, the “PBM 8-mer E-score” value is 0.187 ± 0.032.

Regarding AATAAAAG, the “PBM 8-mer E-score” value came to 0.241 ± 0.065.

Regarding AAATAGAC, the “PBM 8-mer E-score” value amounted to 0.235 ± 0.0036.

Regarding AAATCTGG, the “PBM 8-mer E-score” value was -0.19725 ± 4.2e-05.

As to ACAGGACA, the “PBM 8-mer E-score” value came out at -0.0877 ± 0.075.

On to AACCCAAT, for which the “PBM 8-mer E-score” value came to -0.0928 ± 0.095.

On to AGCGCAGA, for which the “PBM 8-mer E-score” value was found to be -0.126 ± 0.074.

For the sequence ACTCGTAA, the “PBM 8-mer E-score” value turned out to be 0.213 ± 0.042.

Take TACCCCAA: the “PBM 8-mer E-score” value worked out at 0.29 ± 0.036.

Regarding GCACCCCC, the “PBM 8-mer E-score” value is -0.265 ± 0.028.

Consider CGCCCCAC, for which the “PBM 8-mer E-score” value was determined as 0.253 ± 0.11.

With CGTATATA, the “PBM 8-mer E-score” value was determined as 0.185 ± 0.0076.

For AAGATCTT, the “PBM 8-mer E-score” value is 0.257 ± 0.052.

Consider CCCCTAAA, for which the “PBM 8-mer E-score” value was 0.0345 ± 0.052.

In the case of CTGCATTA, the “PBM 8-mer E-score” value worked out at 0.0983 ± 0.0036.

For the sequence ACAGTGAG, the “PBM 8-mer E-score” value amounted to -0.03 ± 0.013.

With AACTAATA, the “PBM 8-mer E-score” value came to 0.263 ± 0.029.

Regarding CAATCTAA, the “PBM 8-mer E-score” value came to 0.0541 ± 0.078.

In the case of AACAATGC, the “PBM 8-mer E-score” value was 0.23 ± 0.044.

Turning to ACATGCAC, the “PBM 8-mer E-score” value is 0.0993 ± 0.062.

Turning to ACAGATTA, the “PBM 8-mer E-score” value was -0.0104 ± 0.027.

As for AATTGTAA, the “PBM 8-mer E-score” value is 0.165 ± 0.011.

Take GACAACAC: the “PBM 8-mer E-score” value is -0.0706 ± 0.0054.

Take CCCACTTC: the “PBM 8-mer E-score” value is 0.184 ± 0.051.

For the sequence GACCCCAA, the “PBM 8-mer E-score” value stood at 0.129 ± 0.058.

CGCGTCGC: the “PBM 8-mer E-score” value is -0.0885 ± 0.02.

Take GCACAACC: the “PBM 8-mer E-score” value was -0.2359 ± 0.0019.

As for GCGTACCA, the “PBM 8-mer E-score” value was -0.0976 ± 0.0064.

Take CCATCTTC: the “PBM 8-mer E-score” value was determined as 0.0281 ± 0.036.

For the sequence CCCAACTA, the “PBM 8-mer E-score” value was determined as 0.242 ± 0.0045.

Regarding CATGTATA, the “PBM 8-mer E-score” value worked out at 0.15 ± 0.062.

Regarding GTTCCGTA, the “PBM 8-mer E-score” value came out at -0.187 ± 0.024.

On to ATTATTTG, for which the “PBM 8-mer E-score” value came out at 0.197 ± 0.0069.

On to CAGCCTCG, for which the “PBM 8-mer E-score” value is -0.0714 ± 0.034.

CACCCCAC: the “PBM 8-mer E-score” value was determined as 0.319 ± 0.067.

For the sequence ATGCGAGG, the “PBM 8-mer E-score” value amounted to 0.2342 ± 0.0017.

Consider AGTATACA, for which the “PBM 8-mer E-score” value came to 0.135 ± 0.025.

For the sequence ATAATTAA, the “PBM 8-mer E-score” value was 0.141 ± 0.023.

Turning to ATTAATGC, the “PBM 8-mer E-score” value is 0.147 ± 0.069.

As for CAGTTCAG, the “PBM 8-mer E-score” value is 0.0182 ± 0.11.

As for CATACTCG, the “PBM 8-mer E-score” value worked out at 0.0129 ± 0.075.

With GGACACGA, the “PBM 8-mer E-score” value stood at -0.122 ± 0.0082.

Take CGCTAATA: the “PBM 8-mer E-score” value is 0.0712 ± 0.011.

Consider ACCCCAGG, for which the “PBM 8-mer E-score” value was -0.107 ± 0.067.

For AGTTTCAC, the “PBM 8-mer E-score” value is 0.045 ± 0.0036.
